According to PubChem BioAssay (NCATS):
Inconclusive results are not listed. Active and inactive are the calls of the source. The call rests on the fitted dose curve; in most records, active means well fitted cell-killing curve with a large enough effect; inconclusive means small, poorly fitted or top-dose-only effect, or effect the other way; inactive means no such curve, though single readings can be large or run the other way.
Potency means the concentration at half of the fitted maximal effect.

Experiment: Quantitative High-Throughput drug screen in 47 multiple myeloma cell lines against the NCATS MIPE library collection: KHM11_PLB cell viability assay (AID 1918962); further: nearly all actives have a fitted effect of over 35% in size
Conditions: KHM11 myeloma cell viability, CellTiter-Glo ATP luminescence, 48 h; series mostly up to 45.8 µM; viability, % of DMSO control: at the top concentration
Excerpt: PI: Beverly A. Mock Ph.D.
Laboratory of Cancer Biology and Genetics,
Center for Cancer Research, National Cancer Institute,
National Institute of Health, Bethesda, Maryland
Drug resistance and disease progression are common in multiple myeloma (MM) patients, underscoring the need for new therapeutic combinations. […] We hypothesized that effective combinations would reduce MYC expression and enhance p16 activity. […] These preclinical data identify potentially useful drug combinations for evaluation in drug-resistant MM and reveal potential mechanisms of combined drug sensitivity.
Described herein is the primary MIPE qHTS used to cherrypick compounds. Validated compounds were then further tested for potential synergistic activiy.
[1] Peat TJ, Gaikwad SM, Dubois W, Gyabaah-Kessie N, Zhang S, Gorjifard S, Phyo Z, Andres M, Hughitt VK, Simpson RM, Miller MA, Girvin AT, Taylor A, Williams D, D'Antonio N, Zhang Y, Rajagopalan A, Flietner E, Wilson K, Zhang X, Shinn P, Klumpp-Thomas C, McKnight C, Itkin Z, Chen L, Kazandijian D, Zhang J, Michalowski AM, Simmons JK, Keats J, Thomas CJ, Mock BA. Drug combinations identified by high-throughput screening promote cell cycle transition and upregulate Smad pathways in myeloma. Cancer Lett. 2023 Aug 1;568:216284. doi: 10.1016/j.canlet.2023.216284. Epub 2023 Jun 24. PMID: 37356470; PMCID: PMC10408729.
SEQUENCE No. (e.g., 1, 2, 3, etc.); […] (e.g., Cells, Incubation, Reagent, etc.); VALUE and DESCRIPTION.
1; Cells; 5 uL; white, solid bottom 1536-well Greiner assay plate.
2; Compounds; 23 nL; Kalypsis pin tool (Wako USA) equipped with a 1536-well pin head to transfer to the assay plates.
3; Incubation; 48 hours; 37C incubation.
4; Reagent;5uL; CellTiter Glo (Promega).
5; Detector; 425V; Luminescence; Viewlux PerkinElmer.
NOTES (numbers refer to Sequence numbers above)
1. The cell-based screening methods employed in this study were like those previously published. Briefly, the corresponding myeloma cell lines were screened in 1,536-well plates with 500 cells, 5-uL per well for inhibition of cell viability (assessed by measuring ATP levels with CellTiterGlo).
2. NCATS MIPE 4.0 library of approved and investigational drugs were added using the Kalypsis pin tool. Wells treated with DMSO only for 100% viability and media only wells for 0% viability were used as controls.
3. The assay plates were covered and incubated for 48 hours in a 37C, 5% CO2 incubator with controlled humidity.
4. After 48 hours, CellTilter-GloTM luminescent substrate mix (Promega) reagent was added to the assay plate and plates we incubated for 5 min at room temperature.
5. Signal was measured as median relative luminescence units on a ViewLux (PerkinElmer) multiplate reader.
[1] Heske CM, Davis MI, Baumgart JT, Wilson K, Gormally MV, Chen L, Zhang X, Ceribelli M, Duveau DY, Guha R, Ferrer M, Arnaldez FI, Ji J, Tran HL, Zhang Y, Mendoza A, Helman LJ, Thomas CJ. Matrix Screen Identifies Synergistic Combination of PARP Inhibitors and Nicotinamide Phosphoribosyltransferase (NAMPT) Inhibitors in Ewing Sarcoma. Clin Cancer Res. 2017 Dec 1;23(23):7301-7311. doi: 10.1158/1078-0432.CCR-17-1121. Epub 2017 Sep 12. PMID: 28899971; PMCID: PMC6636827.
For `COc1cccc2cc(-c3nc(C4CCC(C(=O)O)CC4)n4ncnc(N)c34)[nH]c12` (stereo not given), the Potency was 0.118 µM (active).
For `O=NN(CCCl)C(=O)NCCCl`, the “viability, % of DMSO control” value was 109% (inactive).
In the case of `CCN(c1ccccc1)c1cc(NC)[n+](C)c(C)n1`, the Potency is reported as 0.235 µM (active).
For `O=C1[C@H](Cc2ccc(O)cc2)N2C(=O)CCN(C(=O)NCc3ccccc3)[C@H]2CN1Cc1cccc2ccccc12`, the Potency was 2.96 µM (active).
In the case of `COc1ccc([C@@H]2CC(=O)c3c(O)cc(O[C@@H]4O[C@H](CO[C@@H]5O[C@@H](C)[C@H](O)[C@@H](O)[C@@H]5O)[C@@H](O)[C@H](O)[C@@H]4O)cc3O2)cc1O`, the “viability, % of DMSO control” value is reported as 91.1% (inactive).
For `CN[C@@H](C)C(=O)N[C@H]1CCCC[C@H]2CC[C@@H](C(=O)N[C@@H](c3ccccc3)c3cn(CCCCc4ccc(CCCCn5cc([C@@H](NC(=O)[C@@H]6CC[C@@H]7CCCC[C@H](NC(=O)[C@H](C)NC)C(=O)N76)c6ccccc6)nn5)cc4)nn3)N2C1=O`, the Potency was 5.26 µM (active).
In the case of `Cc1cc2c(C(C)C)c(O)c(O)c(C=O)c2c(O)c1-c1c(C)cc2c(C(C)C)c(O)c(O)c(C=O)c2c1O`, the Potency is reported as 10.5 µM (active).
With `CC(C)(N)C(=O)N[C@H](COCc1ccccc1)C(=O)N1CCC2(CC1)CN(S(C)(=O)=O)c1ccccc12` the Potency was 18.7 µM (active).
For `Nc1nc2ccc(OC(F)(F)F)cc2s1`, the “viability, % of DMSO control” value was 102% (inactive).
For `CCOC(=O)C1=C[C@]2(CC)CCCN3CCc4c(n1c1ccccc41)[C@@H]32`, the Potency was 9.35 µM (active).
For `S=C(NCc1ccc2c(c1)OCO2)N1CCN(c2ncnc3c2oc2ccccc23)CC1`, the Potency was 0.855 µM (active).
For `CCOc1cc(N2CCC(O)CC2)ccc1Nc1ncc2c(n1)N(C)c1ccccc1C(=O)N2C`, the Potency was 0.935 µM (active).
For `CCc1ccc(CCOc2ccc(CC3SC(=O)NC3=O)cc2)nc1` (stereo not given), the “viability, % of DMSO control” value was 127% (inactive).
In the case of `COc1nc(-c2ccc3c(c2)OCO3)n(-c2ccc(NC(=O)CSc3ccccc3)cc2)n1`, the “viability, % of DMSO control” value is reported as 106% (inactive).
In the case of `Nc1ncnc2nc(-c3ccc(N4CCOCC4)nc3)cc(-c3cccc(Br)c3)c12`, the “viability, % of DMSO control” value is reported as 92.4% (inactive).
For `CCCS(=O)(=O)Nc1ccc(F)c(C(=O)c2c[nH]c3ncc(-c4ccc(Cl)cc4)cc23)c1F`, the Potency was 23.5 µM (active).
In the case of `Cc1cc(C=c2sc3nc4ccccc4n3c2=O)c(C)n1-c1ccccc1`, the Potency is reported as 0.833 µM (active).
For `Nc1ccc(S(=O)(=O)Nc2ccnn2-c2ccccc2)cc1`, the “viability, % of DMSO control” value was 117% (inactive).
For `NCCCC(N)(C(=O)O)C(F)F` (stereo not given), the “viability, % of DMSO control” value was 98.1% (inactive).
With `Cc1c(CCOc2ccc(C(=O)O)cc2)c2cc(Cl)ccc2n1C(c1ccccc1)c1ccccc1` the “viability, % of DMSO control” value was 93.9% (inactive).
In the case of `CCCc1nc2c(C)cc(-c3nc4ccccc4n3C)cc2n1Cc1ccc(-c2ccccc2C(=O)O)cc1`, the “viability, % of DMSO control” value is reported as 99.8% (inactive).
In the case of `O=C1CCC(N2C(=O)c3ccccc3C2=O)C(=O)N1` (stereo not given), the “viability, % of DMSO control” value is reported as 106% (inactive).
In the case of `C1COC(NC(C2CC2)C2CC2)=N1`, the “viability, % of DMSO control” value is reported as 88.5% (inactive).
With `Cc1n[nH]c(C)c1Cc1sc2c(c1C(=O)N1C[C@H](O)CO1)c(=O)n(C)c(=O)n2CC(C)C` the “viability, % of DMSO control” value was 134% (inactive).
With `Cc1ccc(N(CC2=NCCN2)c2cccc(O)c2)cc1` the “viability, % of DMSO control” value was 153% (inactive).
For `NC[C@H](O)c1ccc(O)c(O)c1`, the “viability, % of DMSO control” value was 121% (inactive).
With `Cc1ccccc1C(OCCN(C)C)c1ccccc1` (stereo not given) the “viability, % of DMSO control” value was 133% (inactive).
For `CC(C)C[C@H](NC(=O)[C@@H](O)[C@H](N)Cc1ccccc1)C(=O)O`, the Potency was 20.9 µM (active).
With `C[C@]1(c2nc3c(C(N)=O)cccc3[nH]2)CCCN1` the Potency was 18.7 µM (active).
For `CCOc1cc(C(=O)Nc2ccc(Cl)c(-c3nc4ccccc4[nH]3)c2)cc(OCC)c1OCC`, the Potency was 1.18 µM (active).
For `NNCCc1ccccc1`, the “viability, % of DMSO control” value was 121% (inactive).
In the case of `CN(C)c1ccc(Nc2nc(N)n(C(=O)c3c(F)cccc3F)n2)cc1`, the Potency is reported as 20.9 µM (active).
For `O=C(O)COCCN1CCN(C(c2ccccc2)c2ccc(Cl)cc2)CC1` (stereo not given), the Potency was 7.43 µM (active).
For `NCCc1ccc(O)c(O)c1`, the “viability, % of DMSO control” value was 95.6% (inactive).
For `CC[C@@H](C)[C@H](NC(=O)[C@H](CC1CCCCC1)NC(=O)c1ccno1)C(=O)N1CCC2(CCc3ccccc32)CC1`, the “viability, % of DMSO control” value was 95.4% (inactive).
With `Nc1nc2c(ncn2COCCO)c(=O)[nH]1` the “viability, % of DMSO control” value was 122% (inactive).
For `O=C(O)[C@@H](c1ccc(OCc2ccc3ccccc3n2)cc1)C1CCCC1`, the “viability, % of DMSO control” value was 109% (inactive).
In the case of `Cn1cc(-c2ccc3nnc(C(F)(F)c4ccc5ncccc5c4)n3n2)cn1`, the Potency is reported as 4.69 µM (active).
For `CC1(C)CNc2cc(NC(=O)c3cccnc3NCc3ccncc3)ccc21`, the “viability, % of DMSO control” value was 97.9% (inactive).
For `CCC(C)(C)C(=O)O[C@H]1C[C@@H](C)C=C2C=C[C@H](C)[C@H](CC[C@@H]3C[C@@H](O)CC(=O)O3)[C@H]21`, the Potency was 13.2 µM (active).
